Assay outcomes (PubChem BioAssay)
CHT inh: inhibitors of human choline transporter CHT; AID 488975, 2010; B-score at 10 µM; hit rate 0.86% among 310,000; High affinity choline transporter 1 (Homo sapiens), Q9GZV3; CHT-expressing cells, membrane potential dye, choline response; stronger effect = lower value;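 active = B-score over 3 SD under the library average, and starting fluorescence ratio not unusually high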;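 also: choline stimulus applied at its EC90 after an EC20 pre-addition; B-score computed on integrated fluorescence ratio after choline addition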
PHOSPHO1 block: PubChem AID 1565 | inhibition, % at 13.3 µM | Phosphoethanolamine/phosphocholine phosphatase (Homo sapiens), Q8TCT1 | hit rate 1.1% among 290,000 | recombinant PHOSPHO1, absorbance phosphatase assay; in the data active = inhibition above about 60%
Target sequence (Q8TCT1 whole entry, looked up): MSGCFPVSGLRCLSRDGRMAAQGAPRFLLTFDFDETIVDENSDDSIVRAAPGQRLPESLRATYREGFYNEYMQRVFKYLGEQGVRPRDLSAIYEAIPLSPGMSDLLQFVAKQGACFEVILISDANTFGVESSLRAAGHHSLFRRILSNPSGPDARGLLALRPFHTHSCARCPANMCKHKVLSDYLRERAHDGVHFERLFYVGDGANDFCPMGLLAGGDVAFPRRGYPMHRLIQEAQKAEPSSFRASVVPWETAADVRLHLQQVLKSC
CHT PAM: CHT positive allosteric modulators, primary screen, cell-based, membrane potential dye, choline EC20; hit rate 0.49% among 310,000; High affinity choline transporter 1 (Homo sapiens), Q9GZV3; AID 488977, 2010; CHT-expressing cells; stronger effect = higher value; LV-AA mutant CHT in HEK293 cells; B-score at 10 µM;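 active = initial fluorescence not abnormally high and integrated response B-score, plate-corrected, over 3 SD above library mean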
ANO1 activ: TMEM16A chloride channel activators or potentiators, primary screen, cell-based, HTS; Anoctamin-1 (Mus musculus), Q8BHY3; HEK293 TMEM16A/YFP-H148Q/I152L, iodide quench fluorescence; stronger effect = lower value; B-score at 10 µM; hit rate 0.3% among 340,000;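 active = fluorescence-ratio B-score plate-corrected deviation score at least 3 library SD below zero, with starting fluorescence score within 5 deviations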;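 also: channel opened by trigger with iodide after compound preincubation; score built on the fluorescence ratio of max minus min over baseline; more negative score means more quench and so TMEM16A activation or potentiation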
HDAC3 inhib: HDAC3 deacetylase inhibitors, primary screen, biochemical, fluorescence, cell-free homogeneous. recombinant HDAC3, fluorogenic peptide/trypsin coupled. Histone deacetylase 3 (Homo sapiens), O15379. inhibition, % at 8.3 µM. AID 2718, 2010. hit rate 0.15% among 320,000; in the data active = inhibition above about 26%, passing the limit was not always enough
Target sequence (O15379 whole entry, looked up): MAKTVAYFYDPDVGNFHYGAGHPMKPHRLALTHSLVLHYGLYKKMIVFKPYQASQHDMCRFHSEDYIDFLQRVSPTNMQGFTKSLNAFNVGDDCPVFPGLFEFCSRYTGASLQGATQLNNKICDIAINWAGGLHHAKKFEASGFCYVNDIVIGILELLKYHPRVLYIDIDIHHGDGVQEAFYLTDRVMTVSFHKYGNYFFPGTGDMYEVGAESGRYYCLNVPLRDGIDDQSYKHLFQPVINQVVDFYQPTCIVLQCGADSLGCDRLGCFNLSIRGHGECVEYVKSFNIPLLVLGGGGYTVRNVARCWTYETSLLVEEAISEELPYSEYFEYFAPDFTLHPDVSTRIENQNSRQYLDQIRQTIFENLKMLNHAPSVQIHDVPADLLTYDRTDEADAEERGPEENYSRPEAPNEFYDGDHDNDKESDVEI
TMEM16A inh: TMEM16A chloride channel inhibitors, primary screen, cell-based, HTS; AID 588511, 2011; Anoctamin-1 (Mus musculus), Q8BHY3; hit rate 1.2% among 310,000; HEK293 TMEM16A/YFP iodide influx fluorescence, ionomycin; normalized B-score (activity score, 25-100; higher = stronger inhibition) at 10 µM;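 active = ratio plate-corrected score three or more library SD toward inhibition, starting fluorescence score within five deviations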;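 also: score derived from kinetic fluorescence span divided by baseline fluorescence per well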
TMEM16A reconf: TMEM16A chloride channel inhibitors, confirmation, cell-based, re-confirmation; AID 652189, 2013; shares compounds with TMEM16A inh; hit rate 39% among 2,300; inhibition, % at 10 µM; HEK293 TMEM16A/YFP-H148Q, iodide quench fluorescence; ionomycin added to raise cell calcium;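 active = mean duplicate percent inhibition, scaled so buffer wells are 0 and the reference blocker 100, over three buffer SD above buffer mean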
HEK293 Ca mobil: calcium mobilization in TMEM16A/YFP HEK293 cells, confirmation, counter-screen for TMEM16A inhibitor project. Fluo4 calcium mobilization. hit rate 2% among 2,300. shares compounds with TMEM16A inh. calcium response (% of ionomycin), % at 10 µM;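 active = duplicate-averaged calcium signal over 20% of the ionomycin maximum, relative to buffer baseline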;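 also: each well's signal is peak minus trough fluorescence divided by its pre-addition baseline; 0% = buffer wells and 100% = ionomycin wells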
YFP-HEK293 quench: iodide YFP quench changes in parental YFP-HEK293, counter-screen for TMEM16A inhibitor project, cell-based; shares compounds with TMEM16A inh; ionomycin; YFP ratio F(max-min)/F0 at 10 µM; 2,300 tested, under 10 active; AID 652233, 2013;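 active = yellow fluorescent protein signal ratio exceeding the buffer control mean by over 5 SD of those controls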;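 also: ratio is mean of duplicate wells from kinetic YFP trace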
ClC-1 rat inh: ClC-1 chloride channel inhibition, selectivity assay for TMEM16A inhibitor project, cell-based, voltage-dependent ClC-1. 2,300 tested, under 10 active. shares compounds with TMEM16A inh. ratio percent, % at 10 µM. CHO ClC-1-YFP, iodide influx fluorescence quench; iodide control reads 0, buffer control 100;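 active = duplicate-mean ratio percent above the mean of iodide-only control wells, which defines zero, plus 5 of their SD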;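 also: higher percent means stronger block of ClC-1 iodide influx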
* = called active by the depositor; i = inactive; x = no result shown. This is a sample that favours compounds with a hit; in the whole collection about 3.2% have one here.

SMILES	CHT inh	PHOSPHO1 block	CHT PAM	ANO1 activ	HDAC3 inhib	TMEM16A inh	TMEM16A reconf	HEK293 Ca mobil	YFP-HEK293 quench	ClC-1 rat inh
CCCNC(=O)OCC12CC3CC(CC(C3)C1)C2	i	8.4	i	i	4.3	i	x	x	x	x
O=[N+]([O-])c1ccc(Oc2cnc3ccccc3n2)cc1	i	20.5	i	i	0.2	i	x	x	x	x
COc1cccc(CN2C(=O)C(C)N(C(=O)c3ccccc3)c3ccccc32)c1 (centres undefined)	i	29.9	i	i	3.4	25*	17.0%*	i	-0.864	-14.5
Cc1ccc(C2CC(c3cccs3)=NN2C(=O)c2ccc(Br)o2)cc1 (centres undefined)	i	20.1	i	i	6.6	i	x	x	x	x
C=CCn1c(O)c(N=NC(=O)CNC(=O)/C=C/c2ccco2)c2ccccc21	i	1.2	i	i	13.2	i	x	x	x	x
CCC(C)NC(=O)C1CCC(CNS(=O)(=O)c2ccccc2)CC1 (centres undefined)	i	30.8	i	i	-0.9	i	i	i	-0.863	0.5
O=C(CN1CCN(c2ccccc2)CC1)Nc1ccncc1	i	x	i	i	-7.4	i	x	x	x	x
CSc1ccc(C2NC(=O)c3c(sc4c3CCN(C)C4)N2)cc1 (centres undefined)	i	6.7	i	i	-2.4	i	i	i	-0.533	-6.0
Cn1cc(C(=O)NC2CCCCC2)c(=O)c2cc(S(=O)(=O)N3CCCC3)ccc21	i	-3.4	i	i	-1.9	i	x	x	x	x
CCOC(=O)C1CCCN(C(=O)CCNC(=O)Cn2ccc3ccccc3c2=O)C1 (centres undefined)	i	23.3	i	i	-1.6	i	x	x	x	x
O=C1CCCC(=O)C1C(=O)C1CCN(S(=O)(=O)c2ccccc2)CC1	i	28.5	i	i	-12.5	i	x	x	x	x
CCOc1ncccc1C(=O)Nc1cccc(S(=O)(=O)NC2=NCCC2)c1	x	x	x	i	-2.3	x	x	x	x	x
Fc1cccc(Cl)c1CSc1nnnn1-c1ccc2c(c1)OCO2	i	1.8	i	i	4.6	25*	i	i	-0.943	-7.0
CC(=O)/C(C#N)=C1\NC(=O)C(Cc2cc(Cl)ccc2Cl)S1 (centres undefined)	i	36.8	i	i	10.5	100*	45.5%*	i	-1.14	-11.5
CC(C)C[C@H](NC(=O)c1nc[nH]c1C(=O)NC1CCN(C(=O)OC(C)(C)C)CC1)C(=O)OC(C)(C)C	i	43.7	i	i	21.9	i	x	x	x	x
CC(Oc1ccc(Cl)cc1Cl)C(=O)N/N=C1\CCCc2ccccc21 (centres undefined)	i	-10.7	i	i	-0.2	i	x	x	x	x
Nc1nnc(CC(=O)N/N=C/c2ccc(-c3ccc(Cl)cc3Cl)o2)s1	i	6.5	i	i	x	i	x	x	x	x
Cn1cc(CNC(=O)c2cc(COc3ccc4c(c3)CCCC4)on2)cn1	i	16.2	i	i	-0.9	25*	i	i	-1.1	-8.0
Cc1cc(C(=O)CSc2nc3ccccc3[nH]2)c(C)n1CC1CCCO1 (centres undefined)	i	34.3	i	i	0.1	25*	i	i	-1.17	-29.5
Cc1cc(C(=O)CSc2nc3ccccc3o2)c(C)n1CC1CCCO1 (centres undefined)	i	92.7*	i	i	-8.0	100*	i	i	-1.11	-24.0
COc1ccccc1-c1noc(CCC(=O)Nc2cccc(C(F)(F)F)c2)n1	i	-5.8	i	i	16.1	100*	i	i	-1.29	-2.5
CCCn1c(N)c(N(CCOC)C(=O)c2ccc(C#N)cc2)c(=O)[nH]c1=O	i	37.0	i	i	2.8	i	x	x	x	x
C/C(=N\NC(=O)c1ccc2c(c1)OCO2)c1ccc(C(=O)O)s1	i	20.8	i	i	5.4	i	x	x	x	x
Cc1csc(SCC(=O)Nc2nc(-c3ccccc3)cs2)n1	i	9.7	i	i	-1.8	100*	i	i	-1.03	-5.0
COc1cc(CN(C)CC(=O)c2[nH]c(C)c(C(C)=O)c2C)ccc1OC(F)F	i	-3.3	i	i	5.6	25*	17.0%*	i	-0.991	-14.0
SMILES	CHT inh	PHOSPHO1 block	CHT PAM	ANO1 activ	HDAC3 inhib	TMEM16A inh	TMEM16A reconf	HEK293 Ca mobil	YFP-HEK293 quench	ClC-1 rat inh
O=C(NC1=NCCS1)c1ccc(Cl)c(S(=O)(=O)N2CCCCC2)c1	i	-7.4	i	i	0.9	i	x	x	x	x
Cc1ccc(S(=O)(=O)c2c(C)nn(C(C)(C)C)c2OC(=O)C(C)(C)C)cc1	i	23.6	i	i	4.5	100*	i	i	-0.988	-17.5
CC1CCCN(C(=S)NCCc2ccccc2)C1 (centres undefined)	i	8.0	i	i	-1.9	i	x	x	x	x
COc1ccc(C(=O)NCCOc2cccc(OC)c2)cc1	i	45.4	i	i	1.7	i	x	x	x	x
Cc1cccc(OCC(=O)NNc2c3ccccc3nc3ccccc23)c1	i	-0.1	i	i	0.1	25*	i	i	-1.11	-4.5
COc1ccccc1OCC(=O)c1[nH]c(C)c(C(C)=O)c1C	i	-8.0	i	i	12.7	25*	i	i	-1.11	-21.5
Cc1cc(NS(=O)(=O)c2ccc(NC(=O)COc3ccc(Cl)c(C)c3)cc2)no1	x	14.4	x	i	x	x	x	x	x	x
CCN1CCN(C(c2cc3cccc(C)c3[nH]c2=O)c2nnnn2Cc2ccccc2)CC1 (centres undefined)	i	28.5	i	i	-7.2	25*	i	i	-0.974	-3.5
Cc1cccc(Cn2c(Sc3nc(C)cs3)nc3c2c(=O)[nH]c(=O)n3C)c1	i	-3.5	i	i	-7.4	100*	i	i	-1.02	-11.5
O=C1NC(=O)/C(=C/c2ccccc2Oc2ccc(Cl)cc2)S1	i	3.5	i	i	8.0	i	x	x	x	x
Cc1sc2ncnc(N3CCN(S(=O)(=O)c4ccc(F)cc4)CC3)c2c1C	i	27.9	i	i	1.4	100*	i	i	-0.985	-10.5
Cc1c(C(=O)O)sc(S(=O)(=O)N2CCN(C(=O)Cc3ccc(Cl)cc3)CC2)c1C(=O)O	x	x	x	i	x	x	x	x	x	x
